Screening results as filed in PubChem BioAssay.
JMJD2A Tudor: JMJD2A Tudor domain (human) inhibition. 390,000 compounds, 4.4% hits. Potency, µM (top dose mostly 114 µM), for inactives: at the highest dose activity change, negative = inhibition, usual class: inhibitors. AID 504339. O75164. AlphaScreen JMJD2A-Tudor / H3K4me3 peptide binding; note: potency is the fitted concentration of half-maximal effect; % is set by controls: 0 for no effect and ±100 for the full control effect; nearly all actives have a fitted effect of over 50% in size
Six1-Eya2 blk: Six1/Eya2 interaction inhibition. Q15475+O00167. AlphaScreen GST-Six1/His-Eya2 binding, biochemical; hits give low values. activity change, % (no concentration beside the values). 360,000 compounds, 0.56% hits. AID 651725; in the data active = activity change below about -65%; inconclusive = mostly about -30% to -63%; note: % is set by controls: 0 for no effect and ±100 for the full control effect
Target sequence (O00167 whole entry, looked up): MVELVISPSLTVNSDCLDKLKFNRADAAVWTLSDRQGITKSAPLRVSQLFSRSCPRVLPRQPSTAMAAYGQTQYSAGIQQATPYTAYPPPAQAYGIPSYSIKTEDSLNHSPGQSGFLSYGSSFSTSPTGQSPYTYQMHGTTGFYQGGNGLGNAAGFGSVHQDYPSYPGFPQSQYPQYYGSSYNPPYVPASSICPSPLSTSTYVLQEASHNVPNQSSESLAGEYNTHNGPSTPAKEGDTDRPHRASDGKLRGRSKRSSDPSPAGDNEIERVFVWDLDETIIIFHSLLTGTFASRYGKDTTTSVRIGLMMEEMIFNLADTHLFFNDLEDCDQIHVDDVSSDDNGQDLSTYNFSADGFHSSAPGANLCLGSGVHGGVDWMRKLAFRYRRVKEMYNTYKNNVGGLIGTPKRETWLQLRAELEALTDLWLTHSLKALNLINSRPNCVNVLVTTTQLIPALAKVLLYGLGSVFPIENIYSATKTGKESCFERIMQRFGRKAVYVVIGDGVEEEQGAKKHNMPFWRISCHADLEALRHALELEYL
Target sequence (Q15475 whole entry, looked up): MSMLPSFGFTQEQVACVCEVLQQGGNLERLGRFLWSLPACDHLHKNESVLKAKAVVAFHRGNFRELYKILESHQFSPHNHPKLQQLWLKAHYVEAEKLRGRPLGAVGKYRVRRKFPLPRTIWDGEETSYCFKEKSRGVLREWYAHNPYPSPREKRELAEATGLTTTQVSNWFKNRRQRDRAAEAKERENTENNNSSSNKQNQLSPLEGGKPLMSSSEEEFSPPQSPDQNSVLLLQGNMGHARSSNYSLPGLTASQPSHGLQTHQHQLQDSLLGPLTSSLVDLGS
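GST-Six1 + His-Eya2 (5X stock: 250/500 nM); Tris pH 8.0, 300 mM NaCl, 0.05% BSA, 0.02% Tween 20; GSH donor/Ni acceptor beads; 1 h 37 °C dark; AlphaScreen readout.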
HP1b binding inh: blocks HP1-beta chromodomain binding to methylated histone tails. P83916. AlphaScreen HP1-beta / biotin-H3K9me3 peptide binding. Potency, µM (series often up to 114 µM), without a hit: at the top dose activity change, negative = inhibition, usual class: inhibitors. 390,000 compounds, 0.56% hits. AID 540317; note: potency is the fitted concentration of half-maximal effect; nearly all actives have a fitted effect of over 70% in size
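HP1-beta protein (50 nM final) preincubated 30 min at room temperature with biotinylated H3(1-18)K9me3 peptide (50 nM) in PBS pH 7.4, 0.01% Tween-20, then compound added for 30 min. AlphaScreen streptavidin donor/nickel chelate acceptor beads (10 ug/mL final), 30 min dark, luminescence read.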
G9a inh: blocks human histone lysine methyltransferase G9a; Q96KQ7; G9a H3K9 monomethylation, AlphaScreen, 2 h; Potency, µM (doses to about 102 µM), for the others: at the top dose activity, negative = inhibition, most hits filed as inhibitors; 350,000 compounds, 8.8% hits; note: potency is the fitted concentration of half-maximal effect; % is set by controls: 0 for no effect and ±100 for the full control effect; nearly all actives have a fitted effect of over 75% in size
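AlphaScreen read-out: biotin-H3K9 peptide (500 nM) methylation by 20 nM enzyme with 20 uM SAM, 2 h at room temperature after 15 min compound preincubation; anti-monomethyl H3K9 antibody plus donor/acceptor beads, 10 min dark.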
BAZ2B block: blocks human BAZ2B; AlphaScreen BAZ2B-H3K14Ac peptide displacement; Potency, µM (highest dose often 114 µM), inactives show at the top dose activity change, negative = inhibition, usual class: inhibitors; 360,000 compounds, 4.4% hits; AID 504333; note: potency is the fitted concentration of half-maximal effect; % is set by controls: 0 for no effect and ±100 for the full control effect; nearly all actives have a fitted effect of over 60% in size
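AlphaScreen displacement of biotin-H3(5-23)K14Ac peptide (50 nM final) from BAZ2B (50 nM final) in PBS pH 7.4, 0.01% Tween-20; complex preformed 30 min RT, then compounds (top 110 uM) 30 min RT, beads 20 min dark.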
CtBP-E1A blk: CtBP/E1A binding inhibition | AID 651724 | 340,000 compounds, 0.49% hits | AlphaScreen GST-E1A/His-CtBP binding, 1536-well; hits give low values | activity change, % (concentration not given with the values); in the data active = activity change below about -65%; inconclusive = mostly about -30% to -63%; note: % is set by controls: 0 for no effect and ±100 for the full control effect
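Homogeneous bead-based format: GST-tagged E1A captured on glutathione donor beads, His-tagged CtBP on nickel acceptor beads; compounds precede bead addition by 2 h at 37 °C.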
Numbers without * were called inactive; u = inconclusive; x = no result shown; [ ] = remark or other dose. Most compounds without a hit are left out; they make up all but 10% or so of the library. Unless noted, calls come from the whole dose curve; as a rule, active = well fitted inhibition curve with a large enough effect; inconclusive = small, poorly fitted or top-dose-only effect; inactive = no such curve, though single readings can be large or run the other way.

SMILES	JMJD2A Tudor	Six1-Eya2 blk	HP1b binding inh	G9a inh	BAZ2B block	CtBP-E1A blk
CCOC(=O)c1c(C)n(CCN2CCN(C)CC2)c2ccc(OC)cc12	18µM*	0	u	u	-34%	-4
[O-]C1=N/[N+](=C/c2ccc(Cl)cc2)CC1	-10%	-1	26%	8.9µM*	11%	-4
O=C1C=CC(=O)C(Cl)=C1	x	x	x	0.71µM*	x	x
CCC1C2CC3C4N(C)c5ccccc5[C@]45CC(C2C5O)N3C1O (some centres undefined)	x	x	x	-3%[2.33 µM]	x	x
Cc1ccc(-c2nc(CN3C(=O)CN=C(c4ccccc4Cl)c4cc(Cl)ccc43)c(C)o2)cc1	-13%	x	17%	-8%[59 µM]	2%	x
CC1CC[C@@]2(OC1)OC1C(O)C3C4CC[C@H]5CC(O[C@@H]6O[C@@H](CO)[C@H](OC7OC(CO)C(O)C(OC8OCC(O)C(O)[C@H]8O)[C@@H]7O[C@@H]7OC(CO)[C@H](O)[C@@H](O[C@@H]8OC(CO)C(O)C(O)C8O)C7O)C(O)C6O)C(O)C[C@]5(C)C4CC[C@]3(C)C1C2C (some centres undefined)	x	x	x	5%[2.33 µM]	x	x
CN1C(=O)/C(=C/c2ccc(Cl)s2)C(=O)NC1=S	25µM*	-23	7%	x	-38%	-6
C[C@]12CC[C@H](O)C[C@H]1CCC1C2CC[C@]2(C)[C@@H](c3ccc(=O)oc3)C[C@H]3O[C@]132 (some centres undefined)	x	x	x	-34%[12.7 µM]	x	x
COc1ccc(N2C(=O)NC(=O)/C(=C/c3ccc(N4CCOCC4)cc3)C2=O)cc1	x	x	x	50µM*	-6%	x
COc1ccc2[nH]cc(CCN=C(N)N)c2c1	-7%	4	32%	u	u	-25
S=C(c1ccc(Cl)cc1)N1CCOCC1	-21%	3	-32%	11µM*	-2%	6
COc1ccc(CCN(C)Cc2ccc(F)cc2F)cc1OC	4µM*	-2	u	10µM*	u	-2
COc1cc(C(=O)NCCSc2c(-c3ccccc3)[nH]c3ccccc23)cc(OC)c1OC	u	x	5%	-7%[59 µM]	-24%	x
O=C(N=Nc1c(O)[nH]c(=O)[nH]c1=O)C1COc2cc3ccccc3cc2O1 (centres undefined)	-15%[11.4 µM]	-3	-16%	50µM*	u	x
Cc1ccc(-c2csc(NC(CO)c3nc4ccccc4n3CCOCCO)n2)cc1 (centres undefined)	u	-9	-4%	x	x	-27
S=P(c1ccccc1)(c1ccccc1)c1c[nH]c2ccccc12	-35%	x	x	x	x	x
Cc1cc(N(C)C)ccc1N=Nc1ccc(N)cc1	20µM*	-77*	45µM*	x	x	-74*
CC(=O)OCC(=O)[C@@H]1CC[C@H]2[C@H]3CC[C@H]4C[C@@H](O)CC[C@]4(C)[C@@H]3C(=O)C[C@@]12C	x	x	x	2%[5.15 µM]	x	x
O=C1NC(=O)N(Cc2ccc(F)cc2)C(=O)/C1=C\c1ccc(N2CCCC2)cc1	u	-26	-18%	45µM*	u	-21
S=C=NCc1ccccc1	x	x	x	-34%[2.33 µM]	x	x
NS(=O)(=O)c1ccc(CNC(=O)COc2ccc3c4c(c(=O)oc3c2)CCCC4)cc1	35µM*	0	3%	14%	-3%[57.1 µM]	-5
O=C1C=CC(=O)C=C1	u	-8	u	u	x	-2
c1ccc(-c2ccc(C(c3ccccc3)n3ccnc3)cc2)cc1 (centres undefined)	25µM*	-2	-28%	u	25µM*	-7
CCOc1ccc(NCc2cccn2-c2nnc(N3CCC(C(=O)NCC(C)c4ccccc4)CC3)s2)cc1 (centres undefined)	u	x	11%	u	-30%	x
CCOc1ccccc1CN(CCc1ccc2c(c1)OCO2)Cc1ccc(CC)cc1	5µM*	x	u	u	40µM*	x
SMILES	JMJD2A Tudor	Six1-Eya2 blk	HP1b binding inh	G9a inh	BAZ2B block	CtBP-E1A blk
Cc1ccc(N2C(=O)NC(=O)/C(=C\c3ccc(N4CCOCC4)cc3)C2=O)cc1	-13%	12	37%	u	1%	5
CC1(c2ccc(Cl)cc2Cl)OCC(Cn2cncn2)O1 (centres undefined)	-15%	10	-2%	u	71µM*	4
CC1C(=O)OC2CCN3CC=C(COC(=O)[C@](C)(O)[C@]1(C)O)C23 (some centres undefined)	x	x	x	-10%[2.33 µM]	x	x
CCC(=O)Nc1ccc(N2CCN(CC)CC2)c(Cl)c1	-17%	5	5%	79µM*	u	4
Cc1cscn1	-9%	0	69%	10%[0.501 µM]	8%	0
O=C(NCCc1ccc(Cl)cc1)c1ccc(CNc2c(N3CCOCC3)c(=O)c2=O)cc1	-7%	0	53%	-2%	-1%	x
Cc1cccc(N=Nc2ccc(N(C)C)cc2)c1	14µM*	-72*	11µM*	8.9µM*	7.1µM*	u
CN(C[C@H](Cc1ccccc1)N(C[C@H](Cc1ccccc1)N(CC1(c2ccccc2)CC1)N=O)N=O)N=O	-27%	-9	16%	-6%[59 µM]	u	-10
COc1ccc(CN2CCN(c3ncnc4sc5c(c34)CCCC5)CC2)cc1F	-30%	x	5%	u	-29%	x
CCOc1ccc(N2C(=O)NC(=O)/C(=C\c3ccc(N4CCOCC4)cc3C)C2=O)cc1	-10%	18	62%	-14%[12.7 µM]	u	0
COCCn1c(O)c(/C=N/NC(=O)CSC(=S)N2CCCC2)c(=O)[nH]c1=S	89µM*	u	37%	-23%[59 µM]	-1%	-76*
COc1ccc(CCn2c(O)c(C=Nc3ccc(F)cc3)c(=O)[nH]c2=O)cc1OC	-24%	-5	20%	x	-3%	x
CCN1C(=O)/C(=C\c2ccc([N+](=O)[O-])s2)C(=O)NC1=S	x	x	x	2.8µM*	10µM*	x
CC1=C2CCC3C4CCC(=O)[C@@]4(C)CCC3[C@]2(C)CCC1=O (some centres undefined)	x	x	x	-35%[2.33 µM]	x	x
CCOC(=O)c1ccc2c(c1)n(Cc1ccccc1)c(C)[n+]2CC	-8%	-2	48%	16%	-4%	3
COC(=O)N1CCC2(CCCN(C)C2)CC1	x	x	x	32%[12.7 µM]	x	x
O=C(CCS(=O)(=O)c1ccccc1)Nc1nnc(-c2ccco2)o1	25µM*	-9	23%	32µM*	50µM*	-14
O=c1[nH]c(O)c(N=Nc2ccc(SC(F)F)cc2)c(=O)[nH]1	-7%[11.4 µM]	-2	36%	11%	-6%	5
